Sm TGR inh: inhibitors of Schistosoma mansoni thioredoxin glutathione reductase | Q962Y6 | purified TGR, DTNB reduction, TNB absorbance 405 nm | Potency, µM (titrated, usually from 114 µM), actives largely listed as inhibitors | actives 3% (n = 360,000); also: nearly all actives have a fitted effect of over 60% in size
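Kinetic colorimetric format: TGR-catalysed, NADPH-driven DTNB reduction monitored via TNB absorbance. Enzyme dispensed at 20 nM; compound exposure 15 min at room temperature before reaction start.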
Pf growth 96h: inhibits malaria parasite growth, 96 h; P. falciparum luciferase reporter growth, 96 h; Potency, µM (series often up to 28.7 µM), most hits filed as inhibitors; actives 6.9% (n = 320,000)
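Readout is luminescence from an integrated firefly luciferase in P. falciparum. Red cells, 2% hematocrit and 0.05% parasitemia final, were cultured with compound through two parasite generations (96 hours) at 37 C, 5% CO2.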
Pf growth 48h: P. falciparum growth inhibition at 48 hours (one generation) | P. falciparum luciferase growth in erythrocytes, 48 h | Potency, µM (series often up to 28.7 µM), actives largely listed as inhibitors | actives 5.9% (n = 310,000) | AID 504832
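Erythrocytes infected with P. falciparum carrying an integrated firefly luciferase reporter (2% hematocrit, 0.1% parasitemia final) were exposed to compounds in RPMI 1640 with 0.5% Albumax at 37 C, 5% CO2. Growth inhibition was scored as reduced luminescence.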
SARS PLP yeast: blocks SARS-CoV papain-like protease in a yeast assay; S. cerevisiae expressing SARS-CoV PLpro, growth rescue; Potency, µM (series often up to 32.9 µM), actives largely listed as activators; actives 0.19% (n = 330,000); calls by dose curve; also: nearly all actives have a fitted effect of over 55% in size
Large screens that a line does not name were inactive. Compounds with a hit are over-represented: about 12% of the library has one in this group of screens. Unless noted, calls follow the shape of the dose curve; as a rule, active = well fitted curve in the direction sought with a large enough effect; inconclusive = small, poorly fitted or top-dose-only effect, or another doubt; inactive = no such curve, though single readings can be large; an effect the other way counts as inactive or inconclusive.

CCC(C)NS(=O)(=O)c1cc2c3c(c1)CCC(=O)N3CCC2 (centres undefined)	none
COc1ccccc1/C=N/NC(=O)c1cc2c(ccc3ccccc32)o1	Sm TGR inh inconclusive
C/C(=N/NC(=O)CNC(=O)c1ccccc1F)c1ccc2c(c1)CCCC2	none
Cc1ccc(-c2noc(C3CCCN(C(=O)c4ccccc4)C3)n2)o1 (centres undefined)	Sm TGR inh 56.2µM
CCOC(=O)c1c(C)[nH]c(C)c1C(=O)CSc1nc2ccccc2c(=O)n1-c1ccccc1C	Pf growth 96h inconclusive, Pf growth 48h 10.4µM
COc1cc2cc(CCCOC(=O)c3ccc4c(c3)OCO4)oc(=O)c2cc1OC	Sm TGR inh 50.1µM, Pf growth 96h inconclusive
CNc1c([N+](=O)[O-])cnn1-c1ccccc1F	none (no result: Sm TGR inh)
CCOCCc1nn2c(=O)cc(COC(=O)c3ccc(NC(=O)c4ccc(F)cc4)cc3)nc2s1	none (no result: Pf growth 96h, Pf growth 48h, SARS PLP yeast)
O=C(CC1CC2CCC1C2)N1CCN(S(=O)(=O)c2ccccc2[N+](=O)[O-])CC1 (centres undefined)	Pf growth 96h 10µM, Pf growth 48h inconclusive
COc1ccccc1-c1nn(CCC(=O)Nc2cccc(C(C)=O)c2)c2nc(C)cc(C)c12	none (no result: Pf growth 96h, Pf growth 48h, SARS PLP yeast)
CCOc1ccc(C2C(C(N)=O)=C(C)Nc3nc(SCc4ccccc4)nn32)cc1 (centres undefined)	none (no result: Pf growth 96h, Pf growth 48h, SARS PLP yeast)
Cc1noc(C)c1-c1csc(N2CCC(C(N)=O)CC2)n1	none
CCC(Sc1nc(-c2ccccc2F)nc2c1Cc1c(CO)cnc(C)c1O2)C(=O)Nc1cc(C)ccc1C (centres undefined)	none (no result: Pf growth 96h, Pf growth 48h, SARS PLP yeast)
Oc1cc(-c2cccnc2)cc2cccnc12	Pf growth 96h 4.15µM, Pf growth 48h 7.38µM
CC(NC(=O)Cc1cccs1)C(c1cccs1)N1CCOCC1 (centres undefined)	Pf growth 48h 13.1µM (no result: Pf growth 96h)
O=C(CC(=O)N/N=C\c1c(Cl)cccc1Cl)NCc1ccccc1	Pf growth 96h 1.04µM
CCCc1nc2ccc(NC(=O)c3cccs3)cc2c(=O)n1Cc1ccccc1Cl	Pf growth 96h inconclusive, Pf growth 48h 1.85µM
Cc1ccccc1C1=NC(C(F)(F)F)(C(F)(F)F)c2c(n(C)c(=O)n(C)c2=O)N1	Pf growth 96h inconclusive, Pf growth 48h inconclusive
CC(=O)c1ccc(NC(=O)c2ccc(-c3ccc(Cl)cc3)o2)cc1	Sm TGR inh 39.8µM (no result: Pf growth 96h, Pf growth 48h, SARS PLP yeast)
Cc1cccc2nc3c(nc12)-c1ccccc1C3=O	none
CCC(=O)N1c2ccc(S(=O)(=O)CCC(=O)N3CCN(c4ccc(F)cc4)CC3)cc2CC1C (centres undefined)	Sm TGR inh 5.6µM (no result: Pf growth 96h, Pf growth 48h, SARS PLP yeast)
COc1ccc(CN2C(=O)C(C)Nc3ncnc(N4CCN(c5ccccn5)CC4)c32)cc1 (centres undefined)	none (no result: Sm TGR inh, Pf growth 96h, Pf growth 48h)
Cc1c(C(=O)OC2CCCCC2)[nH]c2c1C(=O)CC(c1ccc(C(C)(C)C)cc1)C2 (centres undefined)	none (no result: Pf growth 96h, Pf growth 48h, SARS PLP yeast)
COc1ccc(-c2coc3cc(O[C@@H]4O[C@H](CO)[C@@H](O)[C@H](O)[C@H]4O)c(OC)cc3c2=O)cc1	none (no result: Sm TGR inh, Pf growth 96h, Pf growth 48h)
CN(CC1CCOCC1)C(=O)CC1C(=O)NCCN1Cc1cccc(C(F)(F)F)c1 (centres undefined)	Sm TGR inh 44.7µM, Pf growth 48h inconclusive
CCc1cc2c(=O)c(-c3nc4ccccc4n3C)c(C)oc2c(CN2CCN(C)CC2)c1O	Pf growth 48h inconclusive (no result: Pf growth 96h)
Cc1ccc(NC(=O)c2cc(N3C(=O)C=CC3=O)ccc2N2CCOCC2)cc1Cl	Sm TGR inh 0.708µM
CN1CCc2cc(Cl)c(O)cc2[C@H]2c3ccccc3CC[C@@H]21	Pf growth 96h 9.53µM, Pf growth 48h 12µM (no result: Sm TGR inh, SARS PLP yeast)
CCN(CC)C(=O)c1ccc(-c2nnc(Nc3ccc(O)cc3)c3ccccc23)cc1	Pf growth 48h inconclusive
C#CCOc1ccc(C2C3=C(CCCC3=O)N(CC(=O)O)C3=C2C(=O)CCC3)cc1Br	Sm TGR inh 39.8µM
O=C(/C=C/c1c(F)cccc1Cl)N1CCOCC1	none
CCOC(=O)C1=C(CSc2nc(-c3ccncc3)ccc2C#N)OC(N)=C(C#N)C1c1cccnc1 (centres undefined)	Sm TGR inh inconclusive, Pf growth 96h inconclusive, Pf growth 48h 13µM
O=C(OCC(=O)C12CC3CC(CC(C3)C1)C2)c1cnccn1	none
COc1ccnc(CS(=O)c2nc3cc(C(O)(F)F)ccc3[nH]2)c1OC (centres undefined)	none
COc1ccc(-c2nc(CS(=O)CC(=O)NC3CCCC3)c(C)o2)cc1OC (centres undefined)	Sm TGR inh 20µM
CN(C)C=NC(=O)c1cc2c(n(-c3ccccc3)c1=O)CC(C)(C)CC2=O	none (no result: Pf growth 96h, Pf growth 48h, SARS PLP yeast)
CCN1CCN(C(=O)CCCn2c(C)c3cnn(-c4ccccc4)c(=O)c3c2C)CC1	Sm TGR inh inconclusive, Pf growth 96h 2.6µM (no result: Pf growth 48h)
CCCC1OC2CC3C4CCC5=CC(=O)C=CC5(C)C4C(O)CC3(C)C2(C(=O)O)O1 (centres undefined)	Sm TGR inh 89µM
c1ccc(Cn2nnc3c(N4CCCCCC4)ncnc32)cc1	Pf growth 96h inconclusive, Pf growth 48h inconclusive
COc1cccc(CN(CC(=O)NC2CCCC2)C(=O)CCC(=O)Nc2cc(C)on2)c1	Pf growth 96h inconclusive (no result: Pf growth 48h)
O=C(Cn1cc(C(=O)c2ccco2)c2ccccc21)Nc1ccccc1C(F)(F)F	none (no result: Pf growth 96h, Pf growth 48h, SARS PLP yeast)
CCOC(=O)Cc1nn(CC)c(=O)c2ccccc12	none
C=CCSc1nnc(-c2cc(C(C)(C)C)nn2Cc2ccc(F)cc2)n1C	Pf growth 96h 9.28µM, Pf growth 48h 13.1µM
Cc1c(C)c2c(OCC(=O)NCC(C)C)cc3c(c2oc1=O)CCC(C)(C)O3	Pf growth 96h inconclusive, Pf growth 48h 8.3µM
O=c1c2c3c(sc2nc(NCCO)n1-c1ccccc1)CCCC3	none
COc1ccc(OC)c(C2/C(=C(/O)c3ccccc3)C(=O)C(=O)N2Cc2ccco2)c1 (centres undefined)	none
CC(C)Cc1nc(N2CCC(C(N)=O)CC2)c2nnn(Cc3ccccc3)c2n1	Pf growth 96h 10µM, Pf growth 48h 15µM
CC(C)(C)NC(=O)C(c1ccncc1)N(C(=O)Cn1nnc(-c2cccs2)n1)C1CCCCC1 (centres undefined)	Pf growth 48h 9.28µM
Cc1nn(-c2ccccc2)c(Cl)c1/C=N/Nc1nc2ccccc2[nH]1	Pf growth 96h 0.74µM, Pf growth 48h 0.74µM
Cc1ccccc1C(=O)N1CCN(c2ccc(NC(=S)NC(=O)c3cccs3)cc2)CC1	Pf growth 48h 9.3µM (no result: Sm TGR inh)
CC1C/C(=C/c2ccccn2)C(=O)/C(=C/c2ccccn2)C1 (centres undefined)	Sm TGR inh 15.8µM, Pf growth 96h inconclusive, Pf growth 48h 2.62µM
CCOc1cc(C(=O)Nc2ccc(C)cc2C)ccc1OCC(=O)N1CCCCC1	Pf growth 96h inconclusive, Pf growth 48h inconclusive
Cn1c(CN2CCCCC2)nc2cc(NC(=O)c3cccs3)ccc21	Pf growth 48h 10.4µM
Cc1cc(OCC(=O)Nc2sc3c(c2C#N)CC(C)(C)NC3(C)C)c(C(C)C)cc1Cl	Pf growth 96h 7.4µM, Pf growth 48h 13µM
COc1ccc(CC(=O)Nc2sc3c(c2C#N)CC(C)(C)NC3(C)C)cc1OC	Sm TGR inh 89µM
Cc1ccc(-c2nc(CCNC(=O)C(=O)Nc3ccc(F)cc3F)cs2)cc1	none (no result: Pf growth 96h, Pf growth 48h, SARS PLP yeast)

Screening results: PubChem BioAssay, National Center for Advancing Translational Sciences (NCATS)
